Laboratory results taken from article PMC8384837, “Expanding the binding specificity for RNA recognition by a PUF domain”.

Each sequence was assayed against PUM1 PUF domain R5-RRN (Homo sapiens, UniProt Q14671 828-1176, C1007R;Q1011N) (assay: yeast three-hybrid, YBZ-1, SC-Leu-His + 0.5 mM 3-AT, 4 days). Settings: tags: N-Gal4 AD-HA kept; label: inside an RPR1-promoter hybrid RNA with tandem MS2 sites; ssRNA.
PUM1 PUF domain R5-RRN, sequence (Q14671 828-1176 C1007R/Q1011N): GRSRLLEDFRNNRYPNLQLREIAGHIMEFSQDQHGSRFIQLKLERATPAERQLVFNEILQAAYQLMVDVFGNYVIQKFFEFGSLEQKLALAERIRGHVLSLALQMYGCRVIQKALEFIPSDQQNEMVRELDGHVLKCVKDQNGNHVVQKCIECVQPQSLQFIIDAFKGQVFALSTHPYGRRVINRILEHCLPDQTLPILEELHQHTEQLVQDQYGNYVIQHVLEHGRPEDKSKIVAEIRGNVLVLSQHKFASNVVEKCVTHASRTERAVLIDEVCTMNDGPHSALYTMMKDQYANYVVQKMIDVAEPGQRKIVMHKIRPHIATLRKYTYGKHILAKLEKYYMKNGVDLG
Summary of the method: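 The interaction score is the logarithmic change in variant frequency from input to selection. It uses log2, with a pseudocount of 1 for absent variants, and frequencies came from PCR-amplified, Illumina-sequenced repeat regions. The libraries were Pumilio-1 PUF domains randomized at the three base-contacting residues per repeat, co-expressed with matching RNA elements in strain YBZ-1 (LexA–MS2 coat fusion, HIS3 reporter). Plating lasted four days on SC-Leu (input) or SC-Leu-His + 0.5 mM 3-AT (selection).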
“GGCUAGAACUAGUGGAUCCCCCGGCGCCCGGCGGCUCGAGCCCGGGUAAGUGUCAAUAGUCUGCAUGCCGCCGGGCGCCAUGCCUGCAGGUCGACUCUAGAAAACAUG” was tested, and the binding signal was 4.4 log2 enrichment (interaction score).
With “GGCUAGAACUAGUGGAUCCCCCGGCGCCCGGCGGCUCGAGCCCGGGUAAGUGUUAAUAGUCUGCAUGCCGCCGGGCGCCAUGCCUGCAGGUCGACUCUAGAAAACAUG” the binding signal was 3.66 log2 enrichment (interaction score).
“GGCUAGAACUAGUGGAUCCCCCGGCGCCCGGCGGCUCGAGCCCGGGUAAGUGUGAAUAGUCUGCAUGCCGCCGGGCGCCAUGCCUGCAGGUCGACUCUAGAAAACAUG” was tested, and the binding signal was 1.8 log2 enrichment (interaction score).
With “GGCUAGAACUAGUGGAUCCCCCGGCGCCCGGCGGCUCGAGCCCGGGUAAGUGUAAAUAGUCUGCAUGCCGCCGGGCGCCAUGCCUGCAGGUCGACUCUAGAAAACAUG” the binding signal was 2.02 log2 enrichment (interaction score).
